Data from the OligoGym collection.

Target: PRB2
Assay: pooled miR-30 sensor sort-seq; sequence = guide strand
Settings: shRNA

Going from TCGAGAACTTCGGGACTTGTTG to TTGAGGATTGTTGCCTTCTTGT, the sensor-assay potency score (higher = more potent) rises from -0.988 to -0.928.

Going from ACTTGTTGTCTCCTTGTGGGGG to TTGTTGTCTCCTTGTGGGGGTG, the sensor-assay potency score (higher = more potent) falls from -0.828 to -1.06.

In the case of GAGGAGATCGAGAACTTCGGGA, the sensor-assay potency score (higher = more potent) is reported as -0.989.

Target: PRDM11
Assay: as above
Settings: shRNA

Compared with TTCTGGGTTATCCAGAACCTGC, TAAGCATGTCTAATTCTGCCTG is higher in sensor-assay potency score (higher = more potent): -1.79 for the first, -0.386 for the second.

Compared with TTGCACACTGACTGTAGGCGTC, TAATTCTGCCTGGAGCTCCCGA is lower in sensor-assay potency score (higher = more potent): -0.555 for the first, -0.672 for the second.

First: TTCTTCTTCTTAGCTTGGGGGT
Second: TGTTGTTGCACACTGACTGTAG
The sensor-assay potency score (higher = more potent) of the first is lower: -0.763 for the first, 0.562 for the second.

Going from TTTTCTTCTTCTTAGCTTGGGG to TTGTTGTTGCACACTGACTGTA, the sensor-assay potency score (higher = more potent) rises from -0.102 to -0.0431.

First: TATATTCTGCACACCATGGGTC
Second: TCCGACAATAATCTCATCCAAA
The sensor-assay potency score (higher = more potent) of the first is higher: 0.141 for the first, -1.56 for the second.

First: TTTCTTCTTCTTAGCTTGGGGG
Second: TCATCCAAACCAACTTACCTGC
The sensor-assay potency score (higher = more potent) of the first is lower: -0.807 for the first, -0.593 for the second.

Target: PREB
Assay: as above
Settings: shRNA

Going from TTGCACTGTGAAGAGTCGCAGG to TAAAGTCTGTCTGCACCGCCTG, the sensor-assay potency score (higher = more potent) falls from -0.529 to -0.668.

First: TTGAACTCCAGAACCTTCTCCA
Second: TTCACTGACATCGAGGCAGGAG
The sensor-assay potency score (higher = more potent) of the first is higher: 0.863 for the first, 0.301 for the second.

First: TTCTGCAGTGGATCGGAGCTAA
Second: TAAGGGTAGACTACCTAGGAAC
The sensor-assay potency score (higher = more potent) of the first is higher: 0.0919 for the first, -1.26 for the second.

Going from TTGTGGGGAATTTGCACTGTGA to TTCGTGGGCTTTGAACTCCAGA, the sensor-assay potency score (higher = more potent) falls from -0.563 to -1.33.

First: ATCGGAGCTAAAGTCTGTCTGC
Second: AAAGTCTGTCTGCACCGCCTGC
The sensor-assay potency score (higher = more potent) of the first is higher: -0.682 for the first, -1.08 for the second.

First: TTCTTTATGCCTGTCTTGGCGG
Second: TTGATGTGCCTGGAAGCGCAGG
The sensor-assay potency score (higher = more potent) of the first is lower: -0.991 for the first, -0.963 for the second.

Target: PRKAR1B
Assay: as above
Settings: shRNA

First: TGCTGTATAACAGTCTCCCCAG
Second: TTTCTCTCCATCTTCAAACTGG
The sensor-assay potency score (higher = more potent) of the first is higher: -0.318 for the first, -0.327 for the second.

Compared with TTGCTGTATAACAGTCTCCCCA, TCCATCTTCAAACTGGACGGGC is higher in sensor-assay potency score (higher = more potent): -0.886 for the first, -0.749 for the second.

Going from TTGATCAACGACATAGAAGTTG to TTCCTCTTGAGGATCTCAGAGC, the sensor-assay potency score (higher = more potent) falls from -0.313 to -0.844.

Compared with AACTCCTCGTACATCTTGCGTT, TATAACAGTCTCCCCAGCGATG is lower in sensor-assay potency score (higher = more potent): -1.1 for the first, -1.57 for the second.

Compared with TTCCTTCTCCAGCTTCTCGAAG, TACACCTCGGCACTCACGCCTC is higher in sensor-assay potency score (higher = more potent): -1.27 for the first, -1.12 for the second.

In the case of TCTAGGATGGAGACCTTGCTGA, the sensor-assay potency score (higher = more potent) is reported as -0.482.
